Compound activity as filed in PubChem.
Most compounds without a hit are left out; they make up all but 17% or so of the library.
TGFb inhibitor: TGF-b pathway inhibition | hit rate 1.2% among 410,000 | HepG2 CAGA-GFP TGF-b/SMAD3 reporter, GFP fluorescence, 18 h; TGF-beta stimulated, 500 pg/mL final | AID 588855 | Potency, µM (titrated, usually from 46.1 µM), for inactives: at the top dose activity, negative = inhibition, actives largely listed as inhibitors; note: % is set by controls: 0 for no effect and ±100 for the full control effect; nearly all actives have a fitted effect of over 65% in size
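HEPG2 CAGA-GFP reporter cells (1000/well, DMEM with 1% FBS) received compounds, then recombinant TGF-beta at 500 pg/mL final for 18 hours at 37 degrees C. Per-cell GFP summed per well was normalised to unstimulated and stimulated DMSO controls before curve fitting.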
DT40 TDP1 CPT: growth inhibition of DT40 Tdp1-/-;hTDP1 cells with camptothecin (screen for TDP1 inhibitors). Potency, µM (doses to about 46.2 µM), without a hit: at the highest dose activity change, negative = growth inhibition, most hits filed as inhibitors. hit rate 12% among 420,000. chicken DT40 Tdp1-/-;hTDP1 cells + 20 nM CPT, ATP luminescence, 48 h; note: % is set by controls: 0 for no effect and ±100 for the full control effect; nearly all actives have a fitted effect of over 55% in size
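Chicken DT40 Tdp1-/- cells complemented with human TDP1, 400 cells/well, exposed to compounds plus 20 nM camptothecin for at least 48 h at 37 C; viability read as ATP content by CellTiter-Glo luminescence.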
TDP1 cell noCPT: qHTS for Inhibitors of human tyrosyl-DNA phosphodiesterase 1 (TDP1): qHTS in cells in absence of CPT | AID 686978, 2013 | Potency, µM (highest dose often 46.2 µM), for the others: at the highest dose activity change, negative = growth inhibition, actives largely listed as inhibitors | DT40 Tdp1-/- hTDP1 cells, no CPT, ATP luminescence, 48 h | hit rate 15% among 420,000; note: % is set by controls: 0 for no effect and ±100 for the full control effect; nearly all actives have a fitted effect of over 55% in size
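Compound effects on proliferation are scored in DT40 Tdp1-/-;hTDP1 cells in the absence of CPT. ATP levels (CellTiter-Glo luminescence) are recorded after a ≥48 hr, 37 °C incubation.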
HepG2 tox: kills HepG2 cells in TGF-b inhibitor counter-screen; Potency, µM (top dose mostly 46.1 µM), inactives show top-dose activity change, negative = cytotoxicity, usual class: cytotoxic; AID 588856; hit rate 0.76% among 410,000; HepG2 CAGA-GFP viability, ATP luminescence, 18 h
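HepG2 CAGA-GFP cells (1000/well, DMEM with 1% FBS) received compound, then TGF-beta at 500 pg/mL final, and were incubated 18 hours at 37 degrees C. Viability was read by CellTiter-Glo luminescence. Media-only wells were set as complete cell-killing and DMSO as no toxicity.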
HT1080 IDH1KD tx: kills HT-1080 cells with IDH1 knockdown | HT-1080 IDH1 knockdown viability, ATP luminescence, 48 h | Potency, µM (top dose mostly 46.1 µM), for the others: at the top dose activity, negative = toxicity, hits mostly cytotoxic | hit rate 2% among 360,000 | AID 686971;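 note: 0% = DMSO wells and -100% = cell-free medium wells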
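HT-1080-IDH1KD cells (IDH1 knocked down), 750/well in RPMI with 5% FBS, treated with compound 48 h at 37 degrees C. Viability by CellTiter-Glo luminescence, normalised to DMSO and no-cell wells; concentration-response curves classed.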
HT1080-NT tox: kills 2HG-producing HT-1080-NT fibrosarcoma cells. hit rate 1.6% among 360,000. HT-1080-NT fibrosarcoma viability, CellTiter-Glo ATP luminescence, 48 h. Potency, µM (highest dose often 46.1 µM), for the others: at the highest dose activity, negative = less viability, actives largely listed as cytotoxic;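 note: NT is the 2HG producing partner of a matched IDH1 knockdown line; 0% = DMSO-treated cells and -100% = media-only wells without cells; nearly all actives have a fitted effect of over 55% in size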
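Viability of the 2HG-overproducing fibrosarcoma line after 48 hours of compound exposure at 37 degrees C was determined by luminescence with CellTiter-Glo, and concentration-effect curves were then fitted and categorized.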
* = called active by the depositor; ? = inconclusive; . = no result given. Calls come from the whole dose curve; as a rule, active = well fitted curve in the direction sought with a large enough effect; inconclusive = small, poorly fitted or top-dose-only effect, or another doubt; inactive = no such curve, though single readings can be large; an effect the other way counts as inactive or inconclusive. Potency is the fitted concentration of half-maximal effect.

SMILES	TGFb inhibitor	DT40 TDP1 CPT	TDP1 cell noCPT	HepG2 tox	HT1080 IDH1KD tx	HT1080-NT tox
O=C(CCCCC(=O)OCC1CCCO1)OCC1CCCO1 (configuration not stated)	6%	-25%	-7%	21%	21%	19%
COc1ccc(C(=O)NCc2ccccc2CN2CCCC2)cc1S(=O)(=O)N1CCOCC1	-16%	-4%	11%	3%	4%	2%
Cn1c(=NC(=O)CCl)sc2ccccc21	?	2.6µM*	4.1µM*	11µM*	6.5µM*	5.8µM*
CN(c1ccccc1)S(=O)(=O)c1cccc(NC(=O)COc2ccccc2)c1	-4%	?	?	0%	3%	0%
CN(C)C(=O)c1ccc(-c2ccc3ncnc(NC4CC4)c3c2)cc1	.	-7%	?	.	.	.
COc1cc(/C=N/NC(=O)CCC(=O)NC2CCCCC2)ccc1C	-10%	10%	-10%	-13%	9%	3%
CCn1cc(C(=O)NCc2cccnc2)c(=O)c2cc(F)c(N3CCN(C(=O)c4ccco4)CC3)cc21	0%	21µM*	21µM*	0%	-13%	-1%
Cc1ccc(C(Nc2ccccn2)c2ccc3cccnc3c2O)cc1 (configuration not stated)	?	21µM*	5.8µM*	-22%	.	.
O=[N+]([O-])c1ncn(Cc2c(Cl)cccc2Cl)n1	-2%	18µM*	?	-7%	-1%	-2%
CC(C)(C)c1cc(NCCCn2ccnc2)n2ncc(-c3ccccc3)c2n1	?	15%	?	-106%	16µM*	18µM*
Cc1cc(NC(=O)CSc2nc(-c3cccs3)nc3ccccc23)no1	-23%	2.3µM*	1.8µM*	-9%	5.2µM*	5.8µM*
Cn1ncc2c1NC(c1ccc(F)cc1)SCC2=O (configuration not stated)	1%	-12%	-27%	2%	4%	4%
C=CC[C@@H](CC(=O)N[C@H](CO)Cc1ccccc1)C(=O)N[C@@H](COC(=O)[C@@H](CC=C)CC(=O)OC(C)(C)C)Cc1ccccc1	-9%	16µM*	?	-26%	-7%	-4%
COCCNC(=S)N(C)[C@H]1C[C@H]2c3cc(Oc4ccccc4C)ccc3CCN2C(=O)[C@H]1[C@H](C)O	?	15µM*	8.2µM*	-29%	0%	-7%
CN(C)c1ccc(-c2csc(C(O)c3cccc(Cl)c3)n2)cc1 (configuration not stated)	-7%	21µM*	21µM*	-22%	?	-26%
COC(=O)c1ccccc1SC1CC(=O)N(c2ccccc2)C1=O (configuration not stated)	1%	?	-26%	-9%	12%	10%
O=C(NCc1ccco1)c1cc(-c2ccncc2)nc2ccccc12	16%	-13%	-12%	-20%	-3%	19%
CCc1nc(SCC(=O)N2CCc3ccccc32)c2oc3ccccc3c2n1	9%	5%	1%	1%	1%	-1%
